Screening data as filed in PubChem.
The entries come from a sample that favours hits as a whole.
Methyltransferases = Primary Screen for Target Class Profiling of Small Molecule Inhibitors of Methyltransferases | purified enzyme, MTase-Glo SAH luminescence; stronger effect = lower value | calls only at 40 µM | hit rate 3.9% among 25,000; call rule not given here
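Each enzyme was assayed with SAM and its substrate. SAH formation detected by MTase-Glo luminescence; single-point 40 uM screen[…].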
* = called active by the depositor; i = inactive; + = active, no number. % is set by controls: 0 for no effect and ±100 for the full control effect.

SMILES	Methyltransferases
CCCCNc1ncc(-c2ccc(CN3CCOCC3)cn2)c(NC2CCC(O)CC2)n1 (configuration not stated)	i
CC1CCCCC1NC(=O)C1(C)Cn2c(cc3sccc32)C(=O)N1Cc1cccc(F)c1 (configuration not stated)	i
COc1ccc(OC)c(CCNC(=O)CCc2nnc3n(CC(C)C)c(=O)c4ccccc4n23)c1	i
Cc1cccc(Cn2nc3n(CCC(C)C)c(=O)c4ccc(C(=O)NC5CCCC5)cc4n3c2=O)c1	i
CC12CCC3c4ccc(OC5OC(C(=O)O)C(O)C(O)C5O)cc4CCC3C1CCC2O (configuration not stated)	i
Cc1c(Cl)cccc1N1C(=O)c2cc3ccccc3n2CC1(C)C(=O)NCCC(C)C (configuration not stated)	i
COc1ccc(-c2nnc(-c3ccc(Cl)c(S(=O)(=O)N4CCCCCC4)c3)o2)cc1	i
CC1(C)CC[C@]2(C(=O)O[C@@H]3O[C@H](CO)[C@@H](O)[C@H](O)[C@H]3O)CC[C@]3(C)C(=CCC4[C@@]5(C)CC[C@H](O[C@H]6O[C@H](CO)[C@@H](O)[C@H](O[C@@H]7O[C@H](CO)[C@@H](O)[C@H](O)[C@H]7O)[C@H]6O)C(C)(C)C5CC[C@]43C)[C@@H]2C1 (some centres not stated)	i
COc1ccccc1CNC(=O)C1(C)Cn2nc(-c3ccccc3)cc2C(=O)N1c1ccc(C)c(C)c1 (configuration not stated)	i
C=Cc1ccc(CSc2nnc3n(Cc4ccccc4)c(=O)c4ccccc4n23)cc1	i
O=C(NCc1ccc(Cl)cc1)c1ccc2c(=O)nc3c(-c4ccc(F)cc4)n[nH]n3c2c1	i
CN(C)CCCCCCNC(=O)c1cccc(-c2cc(O)c3ncccc3c2)c1	+
CCOc1ccccc1CNC(=O)c1cc2n(n1)CC(C)(C(=O)NCc1ccccc1)N(C)C2=O (configuration not stated)	i
Nc1nc(Nc2ccc3c(c2)CCC(N2CCCC2)CC3)nn1-c1cc2c(nn1)-c1ccccc1CCC2 (configuration not stated)	+
CCC(C)NC(=O)c1ccc2c(=O)n(Cc3ccccc3)c3nn(Cc4cccc(Cl)c4)c(=O)n3c2c1 (configuration not stated)	i
COCCCN1C(=O)c2ccc(-c3ccco3)n2CC1(C)C(=O)NC1CCCCCCC1 (configuration not stated)	i
CNS(=O)(=O)CC1CCC(N(C)c2ncnc3[nH]ccc23)CC1 (configuration not stated)	+
CC1(C(=O)NC2CCCCCCC2)Cn2c(cc3occc32)C(=O)N1Cc1ccco1 (configuration not stated)	i
CCOC(=O)c1cccc(NC(=O)Cn2c(=O)oc3cc(S(=O)(=O)N4CCCC4)ccc32)c1	i
O=C(CCc1nnc2n(Cc3ccc(Cl)cc3)c(=O)c3ccccc3n12)N1CCN(c2ncccn2)CC1	i
CCC(C)NC(=O)CSc1nnc2n(CCc3ccccc3)c(=O)c3ccccc3n12 (configuration not stated)	i
Cc1ccc(Cn2c(=O)c3ccccc3n3c(SCC(=O)Nc4ccc(C)c(C)c4)nnc23)cc1	i
COc1ccc(C(=O)N2CCN(c3cc(-c4cccs4)[nH]n3)CC2)cc1OC	i
O=C(CCc1nnc2n(Cc3ccc(F)cc3)c(=O)c3ccccc3n12)NC1CC1	i
O=C(/C=C/c1ccc(O)cc1)OC[C@]12O[C@H]1[C@@H](O)[C@@H]1C=CO[C@@H](O[C@@H]3O[C@H](CO)[C@@H](O)[C@H](O)[C@H]3O)[C@@H]12	i
SMILES	Methyltransferases
Cc1cccc(NC(=O)Cn2nc3n(C)c(=O)c4ccc(C(=O)NC5CCCCC5)cc4n3c2=O)c1	i
CCOC(=O)CNC(=O)C1(C)Cn2c(ccc2-c2ccco2)C(=O)N1Cc1ccc(OC)cc1 (configuration not stated)	i
O=c1cc(-c2ccccc2)oc2c(O)c(O)ccc12	i
CCc1cc2c(cc3n2CC(C)(C(=O)NC2CCCCC2)N(Cc2cccc(Cl)c2)C3=O)s1 (configuration not stated)	i
CCOc1ccc(CCNC(=O)CCc2nnc3n(Cc4ccccc4Cl)c(=O)c4ccccc4n23)cc1	i
Cc1ccc(Cn2c(=O)c3ccccc3n3c(CCC(=O)Nc4ccccc4)nnc23)cc1	i
O=c1c2ccccc2n2c(=O)n(Cc3ccc(F)cc3)nc2n1Cc1ccc(F)cc1	i
CC1(C)CC[C@]2(C(=O)O)CC[C@]3(C)C(=CCC4[C@@]5(C)C[C@@H](O)[C@H](O)C(C)(C)C5CC[C@]43C)[C@@H]2[C@@H]1O (some centres not stated)	i
COc1ccc(NC(=O)N2CCc3c2ccc2ccccc32)cc1N1CCN(C)CC1	i
CN(C)C/C=C/C(=O)Nc1cccc(C(=O)Nc2ccc(Nc3nccc(-c4cccnc4)n3)cc2)c1	+
c1cn2cc(-c3ccc4cn[nH]c4c3)nc(Nc3ccc(N4CCOCC4)cc3)c2n1	+
Nc1nccc(Oc2ccc(NC(=O)c3c[nH]cc(-c4ccc(F)cc4)c3=O)cc2F)c1Cl	+
Cc1c(Cl)cccc1N1C(=O)c2cc3sccc3n2CC1(C)C(=O)NC1CCCCCCC1 (configuration not stated)	i
CC1(C(=O)NCc2ccccc2)Cn2c(ccc2-c2ccco2)C(=O)N1CCc1ccco1 (configuration not stated)	i
CCCN1C(=O)c2c(C(=O)NCc3ccccc3Cl)ncn2CC1(C)C(=O)NCc1ccc(OC)cc1 (configuration not stated)	i
CN1CCN(C(=O)c2ccc(Nc3nccc(-c4cccs4)n3)cc2Cl)CC1	+
